Screening data: PubChem BioAssay, National Center for Advancing Translational Sciences (NCATS)
Shiga toxin inh – blocks Shiga toxin action in Vero cells; 9.2% of 290,000 active; Vero cells, Shiga toxin protein synthesis inhibition reporter; inhibition, % at 38.7 µM; in the data active = inhibition mostly above about 28%, no sharp cut-off; inactive = mostly below about 43%; note: 0% is about no effect
NS1 function inh – blocks influenza NS1 protein function; Potency, µM (titrated, usually from 46.1 µM), for the others: top-dose activity, positive = more growth; 0.4% of 270,000 active; AID 2326; calls by dose curve; note: potency is the fitted concentration of half-maximal effect; actives are rising curves; nearly all actives have a fitted effect of over 50% in size
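Growth recovery, yeast-based: influenza A NS1 expressed in S. cerevisiae causes slow growth, and suppressors are detected by OD600. The parent strain without NS1 is used as positive control.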
Cycloheximide cs – affects cycloheximide protein synthesis inhibition readout, counter-screen; cell reporter, cycloheximide protein synthesis inhibition counterscreen; max response, %; 12% of 300,000 active; in the data active = max response mostly above about 13%, no sharp cut-off; inactive = mostly below about 14%; note: read at 38.3 µM for the half of the compounds with a filed dose; 0% is about no effect
Pf growth 96h – P. falciparum growth inhibition at 96 hour, primary screen for plastid delayed-death inhibitors; P. falciparum luciferase reporter growth, 96 h; Potency, µM (doses to about 28.7 µM), without a hit: at the highest dose activity change, negative = inhibition, hits mostly inhibitors; 6.9% of 320,000 active; note: potency is the fitted concentration of half-maximal effect; % is set by controls: 0 for no effect and ±100 for the full control effect
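Cell-based qHTS: luciferase-tagged P. falciparum in erythrocytes (2% hematocrit, 0.05% parasitemia final) incubated with compounds for 96 hours, 37 C, 5% CO2; luciferase detection reagent then added and luminescence measured.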
Pf growth 48h – inhibits P. falciparum growth in the first generation, 48 h; P. falciparum luciferase growth in erythrocytes, 48 h; Potency, µM (series often up to 28.7 µM), for inactives: at the highest dose activity change, negative = inhibition, actives largely listed as inhibitors; 5.9% of 310,000 active; note: potency is the fitted concentration of half-maximal effect; % is set by controls: 0 for no effect and ±100 for the full control effect
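Here the parasites carry a stable luciferase gene and grow inside erythrocytes in Albumax-based RPMI medium with compound for one erythrocytic cycle. Activity is scored as loss of luminescent signal.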
* marks the source's active call; other numbers are inactive results; [ ] = dose if it differs, or a comment. An excerpt weighted towards active compounds, which were near 21% of everything screened. Unless noted, calls come from the whole dose curve; as a rule, active = well fitted inhibition curve with a large enough effect; inconclusive = small, poorly fitted or top-dose-only effect, or another doubt; inactive = no such curve, though single readings can be large or run the other way.

`Fc1cccc(F)c1-c1nc(-c2ccc(Cl)cc2)no1` gave Shiga toxin inh 62.8*, NS1 function inh 2.4%, Cycloheximide cs 56.0*, Pf growth 96h 202.2% and Pf growth 48h 447.1%.
Screening COc1ccc(NC(=O)Nc2ccccc2F)c(C)c1 returned Shiga toxin inh 52.3, NS1 function inh 4.3%, Cycloheximide cs 18.8*, Pf growth 96h 7.4% and Pf growth 48h 53.3%.
`Cc1ccc(C(=O)NCC(=O)OCc2cccc(Br)c2)cc1` gave Pf growth 96h 19.9% and Pf growth 48h 7.3%.
`O=C(Oc1ccccc1)N1CCOCC1` gave Shiga toxin inh -10.8, NS1 function inh 3.8%, Cycloheximide cs -2.6, Pf growth 96h inconclusive and Pf growth 48h -2.4%.
`COc1ccccc1NC(CC(=O)c1ccccc1)C(=O)OCC(=O)c1ccc(C)c(C)c1` (centres undefined) gave Shiga toxin inh 37.3*, NS1 function inh -14.2%, Cycloheximide cs 40.4*, Pf growth 96h -14.2% and Pf growth 48h 147.5%.
For Cc1ccc2ncnc(NCCC(=O)O)c2c1 the results were Shiga toxin inh 18.3, NS1 function inh -2.5%, Cycloheximide cs -1.6, Pf growth 96h -14.7% and Pf growth 48h -1.2%.
Screening CN(C)C(=O)c1nc2ccc(Cl)cn2c1CN1CCCC(OCc2ccccc2)C1 (centres undefined) returned Shiga toxin inh 1.3, NS1 function inh -0.1%, Cycloheximide cs -1.8, Pf growth 96h inconclusive and Pf growth 48h inconclusive.
For CCOC(=O)N1CCC(N2CCCC(CO)(Cc3cccc(Cl)c3)C2)CC1 (centres undefined) the results were Shiga toxin inh 3.9, NS1 function inh -3.4%, Cycloheximide cs -2.2, Pf growth 96h inconclusive and Pf growth 48h inconclusive.
Screening CCCCCCOC(=O)c1ccc(N)cc1 returned Shiga toxin inh 69.3*, NS1 function inh -43.1%, Cycloheximide cs 42.2*, Pf growth 96h 358.4% and Pf growth 48h 309.7%.
`CC(CCc1ccc(O)cc1)NCCC(c1ccccc1)c1ccccc1` (centres undefined) gave Shiga toxin inh -7.5, NS1 function inh -1.4%, Cycloheximide cs -2.1, Pf growth 96h inconclusive and Pf growth 48h inconclusive.
For Cc1cccc(C(=O)N2CCc3cc(-c4nc(NC(=O)CN5CCCC5)sc4C)ccc32)c1 the results were Shiga toxin inh 1.9, NS1 function inh 7.1%, Cycloheximide cs 1.0, Pf growth 96h 16.7% and Pf growth 48h inconclusive.
Screening CSc1ccccc1COC(=O)Nc1ccccc1C returned Shiga toxin inh 35.8, Cycloheximide cs 29.1*, Pf growth 96h -26.7% and Pf growth 48h inconclusive.
Cc1ccc2c(C(=O)CN3CCC(C(N)=O)CC3)c(C)[nH]c2c1 was read as Shiga toxin inh -5.3, NS1 function inh 0.2%, Cycloheximide cs 0.6, Pf growth 96h 9.7% and Pf growth 48h 13.7%.
For CCN(CC)C(=O)Oc1cc(COC)nc(-c2ccccc2)n1 the results were Shiga toxin inh -11.6, NS1 function inh -11.1%, Cycloheximide cs 1.1, Pf growth 96h inconclusive and Pf growth 48h 10.4µM*.
`Cc1nc(-c2ccc(NC(=O)c3ccc(Br)o3)cc2)cs1` gave Shiga toxin inh 114.5*, NS1 function inh -12.1%, Cycloheximide cs 55.8*, Pf growth 96h 20.7% and Pf growth 48h 175.4%.
For COc1cccc(COC(=O)Nc2ccccc2F)c1 the results were Shiga toxin inh 117.0*, NS1 function inh -32.8%, Cycloheximide cs 29.3*, Pf growth 96h 330.0% and Pf growth 48h 262.7%.
Screening C=CCSc1n[nH]c(-c2ccc(OC)cc2)n1 returned Shiga toxin inh 116.0*, NS1 function inh -23.3%, Cycloheximide cs 60.6* and Pf growth 48h 183.4%.
COc1cc(OC)cc(OC(=O)C2CCN(C3=NS(=O)(=O)c4ccccc43)CC2)c1 was read as Pf growth 96h 3.5% and Pf growth 48h 23.2%.
For CCNC(=O)NC(=O)C(C)Oc1ccc(Br)cc1Br (centres undefined) the results were Shiga toxin inh 97.9*, Cycloheximide cs 63.5*, Pf growth 96h inconclusive and Pf growth 48h 121.4%.
For COC(=O)CNC(c1ccccc1Cl)c1cc(Br)ccc1NS(=O)(=O)c1ccc(C)cc1 (centres undefined) the results were Shiga toxin inh -6.9, NS1 function inh 4.5%, Cycloheximide cs 9.0, Pf growth 96h -10.4% and Pf growth 48h 3.29µM*.
`COC(=O)c1ccc(CSc2nnc(Nc3ccc(C)cc3)s2)o1` gave Shiga toxin inh 12.5, NS1 function inh -4.5%, Cycloheximide cs 23.0 and Pf growth 48h inconclusive.
CC(C)COC(=O)n1c(=O)oc2cc(S(=O)(=O)N3CCCCC3)ccc21 was read as Shiga toxin inh -12.1, NS1 function inh -15.1%, Cycloheximide cs -7.7 and Pf growth 48h 8.28µM*.
`N/C(=N\OC(=O)COc1ccc(Cl)cc1Cl)c1ccncc1` gave Shiga toxin inh 84.9*, NS1 function inh -52.4%, Cycloheximide cs 43.3*, Pf growth 96h 0.1% and Pf growth 48h -2.6%.
`COc1cc(OC)c2ccc(=O)oc2c1C(CC(=O)N1CCOCC1)c1ccc(N(C)C)cc1` (centres undefined) gave Shiga toxin inh -14.5, NS1 function inh -20.3%, Cycloheximide cs -4.3, Pf growth 96h inconclusive and Pf growth 48h inconclusive.
For CSC1=NCCN1C(=O)c1c(F)cccc1F the results were Shiga toxin inh -5.1, NS1 function inh inconclusive, Cycloheximide cs -4.2 and Pf growth 96h inconclusive.
Screening O=c1[nH]c(=O)n(C2CCCCCC2)c(O)c1C=NCc1ccc(F)cc1 returned Shiga toxin inh -19.8, NS1 function inh -144.8%, Cycloheximide cs -1.5, Pf growth 96h -1.9% and Pf growth 48h inconclusive.
Screening CCOC(=O)C1CCCN(C(=O)CCNC(=O)Cn2ccc3ccccc3c2=O)C1 (centres undefined) returned Shiga toxin inh -5.5, NS1 function inh -2.8%, Cycloheximide cs -2.6, Pf growth 96h inconclusive and Pf growth 48h 30.2%.
For CCCCCCCC(=O)N1CCN(c2cc3c(cc2F)c(=O)c(C(=O)O)cn3CC)CC1 the results were Shiga toxin inh -4.7, NS1 function inh -0.8%, Cycloheximide cs -1.5, Pf growth 96h inconclusive and Pf growth 48h inconclusive.
CCC/C(O)=C1\C(=O)CC(C)(C)CC1=Nc1cccc([N+](=O)[O-])c1 was read as Shiga toxin inh -7.8, NS1 function inh -5.4%, Cycloheximide cs -7.4, Pf growth 96h -13.9% and Pf growth 48h -3.1%[0.00184 µM].
Screening COc1cccc(OCCCn2ccnc2)c1 returned Shiga toxin inh -6.2, NS1 function inh -8.8%, Cycloheximide cs -1.9, Pf growth 96h 10.0% and Pf growth 48h 43.5%.
Screening O=C1CCCCC1Sc1nnc(-c2ccc3c(c2)OCO3)o1 (centres undefined) returned Shiga toxin inh -27.6, Cycloheximide cs -11.6, Pf growth 96h inactive and Pf growth 48h inactive.
For COc1ccc2cc(CN(CC3CCCO3)C(=O)Nc3ccccc3OC)c(=O)[nH]c2c1 (centres undefined) the results were Shiga toxin inh -17.2, NS1 function inh -0.4%, Cycloheximide cs 7.6, Pf growth 96h 125.9% and Pf growth 48h inconclusive.
For Cc1ccc(O)c(NC(=O)c2onc(C)c2Cl)c1 the results were Shiga toxin inh 66.1*, NS1 function inh -9.4%, Cycloheximide cs 30.3*, Pf growth 96h -8.4% and Pf growth 48h 11.7µM*.
